Sampled rows, rich in hits. Any-hit rate of the full collection: about 6.2%.
S2 tox = viability counter-screen for ATXN expression inhibitors. Potency, µM (series often up to 56.7 µM), most hits filed as cytotoxic. S2 cells (HEK-293 line with an ATXN2-luciferase reporter) viability, CellTiter-Fluor protease fluorescence, 24 h. AID 651635. hit rate 0.49% among 400,000; also: nearly all actives have a fitted effect of over 40% in size
ATXN2 expr inh = ATXN2 expression inhibition | AID 1745845 | HEK-293 ATXN2-luciferase reporter, luminescence, 24 h | hit rate 0.72% among 360,000 | Potency, µM (highest dose often 57 µM), inactives show at the highest dose activity change, negative = inhibition, usual class: inhibitors; also: % is scaled to controls: 0 for no effect and ±100 for the full control effect; nearly all actives have a fitted effect of over 55% in size
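ATXN2-luciferase reporter cells (luciferase flanked by upstream and downstream ATXN2 gene portions) were treated 24 h at 37 °C with compounds at up to 57 uM. SteadyGlo luminescence gave expression; GF-AFC fluorescence gave viability.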
HT1080-NT tox = kills 2HG-producing HT-1080-NT fibrosarcoma cells; HT-1080-NT fibrosarcoma viability, CellTiter-Glo ATP luminescence, 48 h; hit rate 1.6% among 360,000; Potency, µM (series often up to 46.1 µM), without a hit: at the top dose activity, negative = less viability, hits mostly cytotoxic;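 also: NT is the 2HG producing partner of a matched IDH1 knockdown line; 0% = DMSO-treated cells and -100% = media-only wells without cells; nearly all actives have a fitted effect of over 55% in size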
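Compounds were tested in concentration-response format on HT-1080-NT cells for 48 hours at 37 degrees C. Cell viability came from CellTiter-Glo luminescence; curves were classified by r2, response magnitude and activity.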
KB-V1 cytotox = kills drug-selected multidrug resistant KB-V1 cells. KB-V1 MDR cells viability, CellTiter-Glo, 72 h. Potency, µM (series often up to 46.1 µM), hits mostly cytotoxic. hit rate 3.4% among 400,000; also: % is scaled to controls: 0 for no effect and ±100 for the full control effect; nearly all actives have a fitted effect of over 60% in size
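Cytotoxicity via CellTiter-Glo luminescence after 72 h compound exposure at 37 degrees C. Cells: drug-selected KB-V1 line, DMEM phenol-red free plus 10% FBS. Compounds tested at multiple concentrations; normalized data fitted to concentration-effect curves.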
HT1080 IDH1KD tx = HT-1080 IDH1 knockdown cell toxicity (counter line) | HT-1080 IDH1 knockdown viability, ATP luminescence, 48 h | Potency, µM (highest dose often 46.1 µM), for inactives: top-dose activity, negative = toxicity, hits mostly cytotoxic | hit rate 2% among 360,000 | AID 686971;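 also: 0% = DMSO wells and -100% = cell-free medium wells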
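Using the IDH1-knockdown HT-1080 line run in the same batch and compound series as the NT line, viability after 48 h at 37 °C was determined by CellTiter-Glo luminescence and expressed as % activity.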
KB-3-1 cytotox = kills parental KB-3-1 adenocarcinoma cells; KB-3-1 viability, CellTiter-Glo ATP luminescence, 72 h; Potency, µM (series often up to 46.1 µM), most hits filed as cytotoxic; hit rate 1.4% among 400,000; also: % is scaled to controls: 0 for no effect and ±100 for the full control effect; nearly all actives have a fitted effect of over 60% in size
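Multi-concentration cytotoxicity screen in KB-3-1 cells grown in DMEM lacking phenol red with 10% FBS. After 72 h at 37 °C with compound, ATP-dependent luminescence was recorded.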
* marks the source's active call; other numbers are inactive results; i = inactive; ? = inconclusive; / = no result shown; ! = a repeat was not active; [ ] = dose if it differs, or a comment. Calls follow the shape of the dose curve; as a rule, active = well fitted curve in the direction sought with a large enough effect; inconclusive = small, poorly fitted or top-dose-only effect, or another doubt; inactive = no such curve, though single readings can be large; an effect the other way counts as inactive or inconclusive. Potency is read from the fitted curve at half-maximal effect.

SMILES | S2 tox | ATXN2 expr inh | HT1080-NT tox | KB-V1 cytotox | HT1080 IDH1KD tx | KB-3-1 cytotox
Cc1nc(C(F)(F)F)c(C(=O)NC(=O)Nc2ccc(OC(F)(F)F)cc2)s1 | i | -7% | -1% | 16µM* | -3% | i
CC(C)Oc1cc(NC(=O)CSCC(=O)Nc2cccc(C(F)(F)F)c2)c(Cl)cc1Cl | ? | ? | -20% | 13µM* | ? | i
Clc1nc(-c2ccccc2)c2ccccc2n1 | i | 9% | -2% | ? | -4% | i
COc1ccc(NC(=O)CSc2nc3ccccc3c(=O)n2CCC(=O)NC2CCCCC2)c(OC)c1 | i | -8% | / | i | / | i
CC(=O)c1cccc(S(=O)(=O)N2CCC(C(=O)O)CC2)c1 | i | / | 11% | i | 8% | i
CC(=O)c1cccc(-c2ccc3c(c2)C(C)(Cc2ccccc2F)C(=O)N3)c1 (configuration not stated) | ? | ? | -7% | i | ? | i
COC(=O)C1=C(C)NC(=O)NC1c1cn(-c2ccccc2)nc1-c1cccs1 (configuration not stated) | i | 1% | -7% | i | -16% | i
CCCCN(Cc1ccccc1)C(=O)c1oc(=O)c2ccccc2c1-c1ccc(C)cc1 | i | -2% | / | i | / | ?
Cc1cn2c(=O)cc(COc3ccc(NC(=O)c4ccccc4C)cc3)nc2s1 | i | 2% | / | i | / | i
CN(C)c1ccccc1C(=O)c1ccccc1N(C)C | i | 22% | ? | ? | 4.6µM* | 4.6µM*
[O-][n+]1cccc(/C(Cl)=N/OC[C@@H](O)CN2CCCCC2)c1 | i | 14% | / | / | / | /
COc1cccc(COC(=O)c2ccc(-c3nnn(Cc4ccccc4)n3)cc2)c1 | i | 8% | / | i | / | i
Cc1cc(C)c2c(CC(=O)NCc3ccco3)coc2c1 | i | 2% | ? | 15µM* | ? | ?
COc1cccc(-c2ccc3ncnc(NCc4cccs4)c3c2)c1 | i | -9% | / | i | / | i
O=C(CNC(=O)OCc1ccccc1)NCC(=O)NC(Cc1c[nH]c2ccccc12)C(=O)O (configuration not stated) | i | 4% | 7% | i | 1% | i
CC(=NCc1cccc(Cl)c1)c1nc(-c2ccco2)oc1O | i | 2% | 1% | i | -5% | 5.8µM*
O=C(CN1CCCc2ccccc21)N/N=C/c1ccc(F)cc1F | i | 12% | 6% | i | -14% | i
CC(NC(=S)NCc1ccc(F)cc1)C12CC3CC(CC(C3)C1)C2 (configuration not stated) | i | 14µM* | ? | ? | ? | i
CC(=O)Nc1cccc(OCc2cccc([N+](=O)[O-])c2)c1 | ? | 19% | 5% | 13µM* | 6% | ?
Nc1ccc(N2CCN(c3ccc(Cl)c(Cl)c3)CC2)cc1 | i | -20% | -10% | 18µM* | -6% | 21µM*
Cc1cc(C)cc(SCc2noc(C(=O)NCCN(C)C)c2C(=O)NCCN(C)C)c1 | i | ? | 18µM* | i | ? | ?
O=c1/c(=C\c2ccc3c(c2)OCO3)sc2n1CCCN=2 | i | -2% | 1% | 13µM* | -4% | i
CC(=O)Nc1sc2c(c1-c1nc3ccccc3s1)CNC2 | / | 22µM* | / | / | / | /
Cn1ccc2cc(-c3ccc4ncnc(NCc5cccs5)c4c3)ccc21 | ? | ? | / | ? | / | 18µM*
CC(C)(C)c1ccc(C(=O)Nc2nnc(SCC(=O)NCC3CCCO3)s2)cc1 (configuration not stated) | i | 16µM* | 7% | i | 5% | i
SMILES | S2 tox | ATXN2 expr inh | HT1080-NT tox | KB-V1 cytotox | HT1080 IDH1KD tx | KB-3-1 cytotox
N=c1c2c(n(Cc3cccc(Cl)c3)c3c1CCC3)CCCC2 | i | ? | 6.3µM* | i | 10µM* | ?
C/C(N)=C(/C#N)C(=O)CSc1nc2ccccc2c(=O)n1Cc1ccc(C)cc1 | ? | -36% | ? | ? | 16µM* | ?
COc1ccc(-c2ccc3ncnc(NCc4nc(C)cs4)c3c2)cc1OC | / | / | / | ? | / | i
COc1ccc(-c2csc(N(CCCN(C)C)C(=O)c3ccccc3Cl)n2)cc1 | i | ? | 21µM* | ? | 18µM* | 16µM*
CN(Cc1ccccc1)CC(O)COc1ccc(CNCc2ccc(Cl)s2)cc1 (configuration not stated) | ? | ? | 21µM* | i | ? | i
CN1C/C(=C/c2ccccc2[N+](=O)[O-])C(=O)/C(=C\c2ccccc2[N+](=O)[O-])C1 | / | ? | 2.9µM* | i | 3.7µM* | ?
COc1ccc(/C=N/NS(=O)(=O)c2ccccc2)cc1OS(=O)(=O)c1ccc(C)cc1 | i | -7% | -5% | 18µM* | -4% | i
Cc1ccc(C(=O)N2CCN(c3ccc(C(F)(F)F)cn3)CC2)o1 | i | -15% | -1% | 21µM* | 5% | ?
O=C(COc1ccccc1O)NNc1ccccc1 | i | -20%[11.3 µM] | 2.3µM* | ? | 3.3µM* | ?
O=[N+]([O-])c1ccc(S(=O)(=O)NCCN2CCOCC2)cc1 | i | -30% | 17% | i | 6% | i
Cc1cc2nc(/C=C/c3cccnc3)[nH]c2cc1C | i | / | 0.52µM* | 0.26µM* | 0.58µM* | 1.2µM*
CCC(=O)N1c2ccccc2CC1C(=O)NCc1ccc(N(C)C)cc1 (configuration not stated) | i | 8% | / | i | / | i
CCCCn1cnc2c(SCc3ccc(Br)cc3)nc(N)nc21 | i | -18% | 15µM* | i | 16µM* | i
Cn1nc(C(=O)NC2CCCCC2)c2ccccc2c1=O | i | -14% | 2% | 16µM* | -2% | i
Cc1cccc(N2CCN(C(=O)NCc3ccc(Cl)cc3)CC2)c1 | i | -28% | ? | 8.2µM* | ? | 23µM*
CCN(CC)CCNC(=O)CCc1c(C)nc2c(c(C)nn2-c2ccc(C)cc2)c1C | i | ? | 18µM* | i | ? | ?
O=C1/C(=C\c2ccc(Br)o2)SC(=Nc2ccccc2)N1c1ccccc1 | ? | -12% | 4% | 9.2µM* | 0% | i
Cc1cccc(N(C)S(=O)(=O)c2cc3[nH]c(=O)c(=O)[nH]c3cc2C)c1 | ? | 13% | / | ? | / | ?
